Drawing on PubChem BioAssay (NCATS), this text covers Potency for 21 molecules.

Common to all, as to assay: qHTS profiling for inhibitors of Plasmodium falciparum proliferation (AID 504749); further: nearly all actives have a fitted effect of over 60% in size
Holding throughout (settings): P. falciparum in erythrocytes, SYBR Green DNA, 72 h; series mostly up to 28.7 µM
Background: qHTS replaces the single test concentration by a dilution series.

One assay has as its system CP238. In outline: (§1)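 Fluorescence of SYBR Green-bound parasite DNA, read at 485/535 nm, served as the growth measure. Infected erythrocytes were cultured with compound 72 h; artemisinin (0.29 uM) and DMSO wells defined the normalization range.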
Another assay concerns CP247. In outline: as §1
Another assay has as its system CP250. In a few lines:
as §1

The next assay has as its system CP252. In outline: as §1
A further assay deals with CP256. In a few lines: as §1
For another assay, the system named is CP260. In a few lines: as §1
For the next assay, the system named is CP262. In a few lines:
as §1

The test system of another assay is CP265. In outline: as §1
For another assay, the system named is CP266. In a few lines:
as §1

The subject of another assay is CP268. In outline:
as §1

The structures appear in SMILES notation. Records with an inconclusive call do not appear. Activity calls are given as the source filed them. The call rests on the fitted dose curve; in most records, active means well fitted inhibition curve with a large enough effect; inconclusive means small, poorly fitted or top-dose-only effect; inactive means flat fitted curve, though single readings scatter.
Potency means the concentration at half of the fitted maximal effect.

Turning to `Cc1cccc(Nc2ccncc2S(=O)(=O)NC(=O)NC(C)C)c1`, the Potency entry in the assay with CP238, in the assay with CP247, in the assay with CP250, with CP252, with CP256 and with CP260 was “inactive” each time. The Potency entry in the assay with CP262, in the assay with CP265, in the assay on CP266 and with CP268 was “inactive” throughout.

With `CN(C)CCc1c[nH]c2ccc(CS(=O)(=O)N3CCCC3)cc12`, the Potency entry in the assay on CP238, in the assay with CP247, in the assay on CP250, in the assay on CP252, with CP256 and in the assay on CP260 was “inactive” each time. For the same molecule, the Potency result with CP262, in the assay with CP265, in the assay on CP266 and with CP268 was “inactive” each time.

As for `CCOc1cc(N)c(Cl)cc1C(=O)NCC1CN(Cc2ccc(F)cc2)CCO1` (configuration not stated), the Potency was 11.2 µM (active) in the assay with CP238; 7.08 µM (active) with CP247; 5.62 µM (active) in the assay on CP250; 10 µM (active) with CP252; 2.82 µM (active) with CP256; 11.2 µM (active) with CP260. The results for the Potency in the assay on CP262 and in the assay on CP265 were 6.01 µM (active) and 3.16 µM (active), respectively.

For the molecule `CC[C@H](NC(C)C)[C@H](O)c1ccc(O)c2[nH]c(=O)ccc12`, the Potency result in the assay on CP238, in the assay on CP247, with CP250, with CP252, in the assay with CP256 and in the assay with CP260 was “inactive” throughout. For the same molecule, the Potency entry in the assay with CP262, with CP265, in the assay with CP266 and with CP268 was “inactive” in each case.

Consider `COc1cc(NCc2ccc3nc(N)nc(N)c3c2C)cc(OC)c1OC`, for which the Potency with CP238 was 0.631 µM (active); in the assay on CP247, 0.447 µM (active); with CP250, 0.794 µM (active); in the assay with CP252, 0.251 µM (active); with CP256, 0.316 µM (active); in the assay on CP260, 0.158 µM (active). The Potency is 0.169 µM (active) in the assay with CP262, 3.16 µM (active) in the assay on CP265, 4.26 µM (active) in the assay with CP266 and 0.953 µM (active) in the assay on CP268.

With `CNC(=O)c1cc(Oc2ccc(NC(=O)Nc3ccc(Cl)c(C(F)(F)F)c3)cc2)ccn1`, the Potency in the assay on CP238, in the assay on CP247 and with CP250 was 10 µM (active) in each case.

In the case of `C[C@]12C=CC(=O)C=C1CC[C@@H]1[C@@H]2C(=O)C[C@@]2(C)[C@H]1CC[C@]2(O)C(=O)CO`, the Potency result in the assay with CP238, in the assay on CP247, in the assay on CP250, in the assay with CP252, in the assay on CP256 and in the assay on CP260 was “inactive” in each case. The Potency entry in the assay with CP262, in the assay with CP265, in the assay on CP266 and in the assay with CP268 was “inactive” throughout.

Take `Nc1[nH]c(=O)ncc1F`: the Potency result in the assay with CP238, in the assay with CP247, in the assay with CP250, in the assay on CP252, with CP256 and in the assay with CP260 was “inactive” throughout. Further, the Potency entry with CP262, in the assay with CP265, with CP266 and in the assay with CP268 was “inactive” throughout.

With `CNS(=O)(=O)Cc1ccc2[nH]cc(CCN(C)C)c2c1`, the Potency entry in the assay on CP238, in the assay with CP247, in the assay on CP250, with CP252, in the assay with CP256 and in the assay on CP260 was “inactive” throughout. Besides, the Potency result in the assay with CP262, in the assay on CP265, with CP266 and in the assay on CP268 was “inactive” each time.

`CC(C)OC(=O)C(C(=O)OC(C)C)=C1SC=CS1`: the Potency result with CP238, in the assay on CP247, in the assay with CP250, with CP252, with CP256 and in the assay with CP260 was “inactive” throughout. Also, the Potency result with CP262, in the assay with CP265, in the assay on CP266 and in the assay with CP268 was “inactive” throughout.

With `Nc1nc(N)c2nc(CNc3ccc(C(=O)NC(CCC(=O)O)C(=O)O)cc3)cnc2n1` (configuration not stated), the Potency entry in the assay on CP238, in the assay on CP247, in the assay with CP250, in the assay on CP252, in the assay on CP256 and in the assay on CP260 was “inactive” in each case. For the same molecule, the Potency entry with CP262, in the assay with CP265, in the assay with CP266 and in the assay on CP268 was “inactive” each time.

Take `CCCc1cc(C(N)=S)ccn1`: the Potency entry with CP238, in the assay with CP247, in the assay on CP250, with CP252, with CP256 and in the assay with CP260 was “inactive” each time. Moreover, the Potency result with CP262, in the assay on CP265, in the assay on CP266 and in the assay on CP268 was “inactive” throughout.

As to `CN1CCN(c2c(F)cc3c(=O)c(C(=O)O)cn(CCF)c3c2F)CC1`, the Potency entry in the assay with CP238, in the assay with CP247, with CP250, with CP252, with CP256 and with CP260 was “inactive” each time. In addition, the Potency entry in the assay on CP262, in the assay with CP265, with CP266 and in the assay on CP268 was “inactive” in each case.

Take `CN(CCOc1ccc(CC2SC(=O)NC2=O)cc1)c1ccccn1` (configuration not stated): the Potency result in the assay on CP238, with CP247, in the assay on CP250, in the assay on CP252, in the assay with CP256 and in the assay on CP260 was “inactive” in each case. For the same molecule, the Potency result in the assay on CP262, in the assay on CP265, with CP266 and in the assay on CP268 was “inactive” each time.

In the case of `CCCN[C@H]1CCc2nc(N)sc2C1`, the Potency entry in the assay with CP238, with CP247, in the assay with CP250, in the assay with CP252, in the assay on CP256 and in the assay with CP260 was “inactive” in each case. Further, the Potency entry in the assay on CP262, in the assay on CP265 and in the assay with CP268 was “inactive” each time.

As for `CC1=NN(c2ccccc2)C(=O)C1`, the Potency result in the assay on CP238, with CP247, in the assay on CP250, in the assay with CP252, in the assay on CP256 and in the assay on CP260 was “inactive” each time. The Potency entry in the assay on CP262, in the assay with CP265, in the assay on CP266 and in the assay with CP268 was “inactive” throughout.

On to `CC(C)NCC(O)c1ccc(NS(C)(=O)=O)cc1` (configuration not stated), for which the Potency entry in the assay with CP238, with CP247, with CP250, in the assay on CP252, with CP256 and with CP260 was “inactive” throughout. For the same molecule, the Potency entry with CP262, in the assay with CP265, in the assay on CP266 and with CP268 was “inactive” in each case.

`NC(N)=NC(N)=NCCc1ccccc1`: the Potency result in the assay with CP238, with CP247, with CP250, in the assay with CP252, in the assay on CP256 and in the assay with CP260 was “inactive” each time. In addition, the Potency result with CP262, with CP265, in the assay with CP266 and in the assay on CP268 was “inactive” throughout.

For `Cc1cccc(N(C)C(=S)Oc2ccc3ccccc3c2)c1`, the Potency entry with CP238, in the assay on CP247, with CP250, in the assay on CP252, in the assay on CP256 and with CP260 was “inactive” each time. The Potency entry in the assay with CP262, with CP265 and with CP268 was “inactive” in each case.

With `Cc1oc(=O)oc1CN1CCN(c2cc3c(cc2F)c(=O)c(C(=O)O)c2n3C(C)S2)CC1` (configuration not stated), the Potency is 6.31 µM (active) in the assay with CP238; 8.91 µM (active) in the assay on CP247; 8.91 µM (active) in the assay with CP250; 7.94 µM (active) in the assay on CP252; 8.91 µM (active) in the assay on CP256; 6.31 µM (active) in the assay on CP260. For the same molecule, in the assay on CP265, the Potency was 11.2 µM (active). Further, in the assay with CP266, the Potency entry is “inactive”.

For `CCc1cc(C(N)=S)ccn1`, the Potency result with CP238, in the assay with CP247, with CP250, in the assay on CP252, in the assay on CP256 and with CP260 was “inactive” throughout. For the same molecule, the Potency entry in the assay on CP262, in the assay with CP265, in the assay with CP266 and in the assay with CP268 was “inactive” each time.
